Assay results reported in PubChem BioAssay (NCATS).
Results filed as inconclusive are left out. The source made the active and inactive calls. The call rests on the fitted dose curve; in most records, active means well fitted inhibition curve with a large enough effect; inconclusive means small, poorly fitted or top-dose-only effect; inactive means flat fitted curve, though single readings scatter.

What was measured:
Assay in all cases: qHTS profiling for inhibitors of Plasmodium falciparum proliferation (AID 504749); further: nearly all actives have a fitted effect of over 60% in size
Conditions in all cases: P. falciparum in erythrocytes, SYBR Green DNA, 72 h; series mostly up to 28.7 µM
P93_24 = test system: P93_24
Summary of the method: (§1)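 Quantitative HTS: compounds pinned into medium, infected erythrocytes added (0.3% parasitemia, 2.5% hematocrit), 72 h culture at 37 C under 5% CO2. Saponin/Triton lysis with SYBR Green I, overnight RT, then fluorescence read.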

P94_40 = test system: P94_40
Summary of the method: as §1

PAD = test system: PAD
Summary of the method: as §1

PC15 = test system: PC15
Summary of the method: as §1

PC26 = test system: PC26
Summary of the method: as §1

PC49 = test system: PC49
Summary of the method: as §1

SC27B = test system: SC27B
Summary of the method: as §1

TAB109 = test system: TAB109
Summary of the method: as §1

TAB113 = test system: TAB113
Summary of the method: as §1

TAB165 = test system: TAB165
Summary of the method: as §1

Measured: Potency
Potency means the concentration at half of the fitted maximal effect.

CCN(Cc1ccncc1)C(=O)C(CO)c1ccccc1 (centres undefined)
inactive: P93_24 | P94_40 | PAD | PC15 | PC26 | PC49 | SC27B | TAB109 | TAB113 | TAB165

NC1=NCC2c3ccccc3Cc3ccccc3N12 (centres undefined)
inactive: P93_24 | P94_40 | PAD | PC15 | PC26 | PC49 | SC27B | TAB109 | TAB113 | TAB165

COC(=O)[C@@H](N)Cc1ccc(O)c(O)c1
inactive: P93_24 | P94_40 | PAD | PC15 | PC26 | PC49 | SC27B | TAB109 | TAB165

COC(=O)C1=C(C)NC(C)=C(C(=O)OC(C)(C)CN(C)CCC(c2ccccc2)c2ccccc2)C1c1cccc([N+](=O)[O-])c1 (centres undefined)
active: P93_24 2.51 µM | P94_40 2.51 µM | PAD 2.51 µM | PC15 6.31 µM | PC26 1.51 µM | SC27B 2.24 µM | TAB109 3.16 µM | TAB113 2.51 µM | TAB165 2.24 µM

CN(C)C(=O)Oc1ccc[n+](C)c1
inactive: P93_24 | P94_40 | PAD | PC15 | PC26 | PC49 | SC27B | TAB109 | TAB113 | TAB165

CCn1ccnc1CC1COc2ccccc2O1 (centres undefined)
inactive: P93_24 | P94_40 | PAD | PC15 | PC26 | PC49 | SC27B | TAB109 | TAB113 | TAB165

OCCN1CCN(CC/C=C2/c3ccccc3Sc3ccc(C(F)(F)F)cc32)CC1
active: P93_24 10 µM | P94_40 10 µM | PAD 10 µM | PC15 12.6 µM | PC26 6.75 µM | SC27B 10 µM | TAB109 8.91 µM | TAB113 11.2 µM | TAB165 10 µM

CCCN(CCC)CCc1cccc2c1CC(=O)N2
inactive: P93_24 | P94_40 | PAD | PC15 | PC26 | PC49 | SC27B | TAB109 | TAB113 | TAB165

CCN(CC)CCOCCOC(=O)C1(c2ccccc2)CCCC1
active: P93_24 6.31 µM | P94_40 7.08 µM | PAD 8.91 µM | PC15 11.2 µM | PC26 12 µM | PC49 7.08 µM | SC27B 12.6 µM | TAB109 6.31 µM | TAB113 11.2 µM | TAB165 8.91 µM

Cc1cc(C)c(/C=C2\C(=O)Nc3ccccc32)[nH]1
inactive: P93_24 | P94_40 | PAD | PC15 | PC26 | PC49 | SC27B | TAB109 | TAB113 | TAB165

CCNC(=O)N1CCN(CCCC(c2ccc(F)cc2)c2ccc(F)cc2)CC1
active: P93_24 2 µM | P94_40 2.82 µM | PAD 3.55 µM | PC15 3.55 µM | PC26 4.78 µM | PC49 0.891 µM | SC27B 2 µM | TAB109 2.24 µM | TAB113 2.24 µM | TAB165 2 µM

CC(C)NNC(=O)c1ccncc1
inactive: P93_24 | P94_40 | PAD | PC15 | PC26 | PC49 | SC27B | TAB113 | TAB165

O=C1CC2(CCCC2)CC(=O)N1CCCCN1CCN(c2ncccn2)CC1
inactive: P93_24 | P94_40 | PAD | PC15 | PC49 | SC27B | TAB109 | TAB113 | TAB165

CCN(CC)CCNC(=O)c1cc(S(C)(=O)=O)ccc1OC
inactive: P93_24 | P94_40 | PAD | PC15 | PC49 | SC27B | TAB109 | TAB113 | TAB165

CNC1(C)C2CCC(C2)C1(C)C (centres undefined)
inactive: P93_24 | P94_40 | PAD | PC15 | PC26 | PC49 | SC27B | TAB109 | TAB113 | TAB165

Cc1ccc(S(=O)(=O)NC(=O)NN2CCCCCC2)cc1
inactive: P93_24 | PAD | PC15 | PC26 | PC49 | SC27B | TAB109 | TAB113 | TAB165

CN(C)C/C=C(/c1ccc(Br)cc1)c1cccnc1
inactive: PC15 | PC26 | PC49 | SC27B | TAB113

CC(C)(C)c1ccc(C(=O)CCCN2CCC(OC(c3ccccc3)c3ccccc3)CC2)cc1
inactive: PC49
active: P94_40 7.94 µM | TAB165 7.94 µM

CCCC(C(=O)OCCN(CC)CC)(c1ccccc1)c1ccccc1
active: PAD 11.2 µM | PC15 10 µM | PC26 12 µM | PC49 7.08 µM | TAB109 11.2 µM | TAB113 10 µM

c1cc(CN2CCCCC2)cc(OCCCNc2nc3ccccc3s2)c1
active: P94_40 10 µM | TAB109 2.24 µM | TAB165 3.98 µM

COc1cc(C(=O)OCCCN2CCCN(CCCOC(=O)c3cc(OC)c(OC)c(OC)c3)CC2)cc(OC)c1OC
active: P93_24 10 µM | TAB109 11.2 µM | TAB113 11.2 µM | TAB165 8.91 µM

O=C(CCCN1CCC(O)(c2cccc(C(F)(F)F)c2)CC1)c1ccc(F)cc1
active: P93_24 10 µM | P94_40 8.91 µM | PAD 10 µM | PC49 7.94 µM | SC27B 11.2 µM | TAB109 8.91 µM | TAB113 12.6 µM | TAB165 7.94 µM

CCOC(=O)c1cnc2c(cnn2CC)c1NN=C(C)C
inactive: P93_24 | PAD | PC15 | PC26 | PC49 | SC27B | TAB109 | TAB113 | TAB165

NC(N)=N/N=C/c1c(Cl)cccc1Cl
inactive: PC49 | SC27B

CC(C)COCC(CN(Cc1ccccc1)c1ccccc1)N1CCCC1 (centres undefined)
inactive: P93_24 | PAD | PC49 | SC27B | TAB109 | TAB113
